In assay [1] the target is Nuclear receptor coactivator 3 (Homo sapiens) (UniProt Q9Y6Q9). Briefly: SRC3 coactivator transcriptional activity inhibitors, confirmation, cell-based, luminescence, quadruplicate (AID 588792;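 active means mean inhibition over 43.08%, the solvent-only control mean plus 3 SD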;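 further: 0% = DMSO treated cells and 100% = gossypol at 36 µM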). The conditions noted are these: HEK293 GAL4-SRC3 luciferase reporter, at 3.6 µM, stronger effect = higher value.
Assay [2] deals with transactivating tegument protein VP16 (Human herpesvirus 1), Gal4-VP16 luciferase reporter. Briefly: VP16 transactivation inhibitors, counter-screen for SRC3 inhibitor project, cell-based, luminescence, high throughput (AID 588794; in the data active means inhibition above about 30%). The conditions noted are these: mammalian cells, VP16-driven luciferase reporter luminescence; at 3.6 µM; stronger effect = higher value.
The target in assay [3] is Nuclear receptor coactivator 1 (Homo sapiens) (UniProt Q15788). Briefly: SRC1 coactivator transcriptional activity inhibitors, confirmation, cell-based, luminescence, quadruplicate (AID 588820;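 active means mean inhibition above 46.68%, the untreated control wells mean plus 3 SD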;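 further: 0% = DMSO wells and 100% = gossypol 36 µM treated wells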). The conditions noted are these: HEK293 GAL4-SRC1 luciferase reporter, at 3.6 µM, stronger effect = higher value.
Nuclear receptor coactivator 1 (Homo sapiens), sequence (Q15788 whole entry, looked up, the tested form may be a part): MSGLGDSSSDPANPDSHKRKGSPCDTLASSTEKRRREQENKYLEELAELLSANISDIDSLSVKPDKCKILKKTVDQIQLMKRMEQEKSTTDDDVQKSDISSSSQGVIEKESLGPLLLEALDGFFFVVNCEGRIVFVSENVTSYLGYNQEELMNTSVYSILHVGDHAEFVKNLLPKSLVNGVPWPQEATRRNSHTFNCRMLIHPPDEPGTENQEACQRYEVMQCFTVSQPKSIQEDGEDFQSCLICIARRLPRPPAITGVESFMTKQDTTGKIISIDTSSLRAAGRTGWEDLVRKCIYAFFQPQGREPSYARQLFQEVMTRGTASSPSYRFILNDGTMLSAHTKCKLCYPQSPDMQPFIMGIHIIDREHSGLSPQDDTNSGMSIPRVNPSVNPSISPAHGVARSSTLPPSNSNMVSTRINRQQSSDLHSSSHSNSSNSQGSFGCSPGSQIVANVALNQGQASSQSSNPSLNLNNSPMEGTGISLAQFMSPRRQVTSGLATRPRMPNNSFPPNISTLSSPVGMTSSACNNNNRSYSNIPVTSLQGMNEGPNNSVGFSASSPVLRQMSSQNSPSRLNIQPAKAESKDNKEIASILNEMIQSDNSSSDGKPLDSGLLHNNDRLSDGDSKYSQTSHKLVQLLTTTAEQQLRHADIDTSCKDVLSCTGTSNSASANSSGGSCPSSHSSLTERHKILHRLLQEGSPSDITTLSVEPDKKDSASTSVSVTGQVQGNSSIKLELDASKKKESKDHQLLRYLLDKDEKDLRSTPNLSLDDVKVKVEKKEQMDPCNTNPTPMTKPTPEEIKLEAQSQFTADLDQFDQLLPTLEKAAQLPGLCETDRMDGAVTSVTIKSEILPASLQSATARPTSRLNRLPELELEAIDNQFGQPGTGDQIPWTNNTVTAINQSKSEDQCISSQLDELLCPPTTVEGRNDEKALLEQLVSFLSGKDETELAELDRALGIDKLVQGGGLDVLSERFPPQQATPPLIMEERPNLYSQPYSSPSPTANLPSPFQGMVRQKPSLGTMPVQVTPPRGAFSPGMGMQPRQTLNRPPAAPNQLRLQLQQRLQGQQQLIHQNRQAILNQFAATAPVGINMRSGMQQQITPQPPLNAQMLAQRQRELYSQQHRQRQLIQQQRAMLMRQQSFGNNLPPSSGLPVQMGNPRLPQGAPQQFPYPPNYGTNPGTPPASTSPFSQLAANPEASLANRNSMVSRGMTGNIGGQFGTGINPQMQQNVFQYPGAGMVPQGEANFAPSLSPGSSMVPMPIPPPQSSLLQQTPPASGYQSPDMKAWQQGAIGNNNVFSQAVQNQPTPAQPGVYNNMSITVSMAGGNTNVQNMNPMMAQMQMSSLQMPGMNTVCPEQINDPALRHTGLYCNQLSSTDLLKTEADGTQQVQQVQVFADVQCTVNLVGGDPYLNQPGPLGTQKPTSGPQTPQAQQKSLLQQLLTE
Assay [4] can be described thus: VP16 transactivation inhibitors, counter-screen for SRC1 inhibitor project, cell-based, luminescence, high throughput (AID 588824; in the data active means inhibition above about 25%). The conditions noted are these: cell-based VP16 transactivation luciferase luminescence; at 3.6 µM; stronger effect = higher value.
Assay [5] is described as follows: StAR promoter reporter inhibitors, counter-screen for LRH-1 inverse agonist project, cell-based, luminescence, high throughput (AID 651611; in the data active means inhibition above about 28%). The conditions noted are these: StAR promoter luciferase reporter counterscreen, at 3.6 µM, stronger effect = higher value.
Assay [6] concerns the target Nuclear receptor subfamily 5 group A member 2 (Homo sapiens) (UniProt O00482). Briefly: LRH-1 (NR5A2) inverse agonists, retest, confirmation, cell-based, luminescence (AID 651613; in the data active means inhibition above about 42%;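 further: HEK293T cells co-transfected with LRH-1 and StAR promoter luciferase reporter; 0% = vehicle wells and 100% = parental cells lacking receptor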). The conditions noted are these: cell-based LRH-1 luciferase reporter, inverse agonism; at 3.6 µM; stronger effect = higher value.
Assay [7] concerns the target Steroidogenic factor 1 (Homo sapiens) (UniProt Q13285). Briefly: SF1 (NR5A1) inverse agonists, counter-screen for LRH-1 inverse agonist project, cell-based, luminescence, high throughput (AID 651614; in the data active means inhibition above about 44%;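 further: cells cotransfected with StAR promoter reporter and SF1 expression vector; 0% = vehicle on cells with receptor and 100% = vehicle on cells lacking receptor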). The conditions noted are these: cell-based SF1 luciferase reporter, at 3.6 µM, stronger effect = higher value.
Assay [8] is described as follows: VP16 transactivation reporter inhibitors, counter-screen for LRH-1 inverse agonist project, cell-based, luminescence, high throughput (AID 651615). The conditions noted are these: Gal4-VP16 luciferase reporter cells, at 3.6 µM, stronger effect = higher value.

Consider 16 molecules from PubChem BioAssay.

Structures are written as SMILES. Where “and” joins values, the source holds several entries; their conditions need not be identical. Identical values can stand only once. Values without a mark were called inactive. Calls of active or inactive are those of the source. Unless noted, no stated cut-off is given here; in the data, active means inhibition above about 33%; inactive means the rest.

Nuclear receptor subfamily 5 group A member 2 (Homo sapiens), sequence (O00482 whole entry, looked up): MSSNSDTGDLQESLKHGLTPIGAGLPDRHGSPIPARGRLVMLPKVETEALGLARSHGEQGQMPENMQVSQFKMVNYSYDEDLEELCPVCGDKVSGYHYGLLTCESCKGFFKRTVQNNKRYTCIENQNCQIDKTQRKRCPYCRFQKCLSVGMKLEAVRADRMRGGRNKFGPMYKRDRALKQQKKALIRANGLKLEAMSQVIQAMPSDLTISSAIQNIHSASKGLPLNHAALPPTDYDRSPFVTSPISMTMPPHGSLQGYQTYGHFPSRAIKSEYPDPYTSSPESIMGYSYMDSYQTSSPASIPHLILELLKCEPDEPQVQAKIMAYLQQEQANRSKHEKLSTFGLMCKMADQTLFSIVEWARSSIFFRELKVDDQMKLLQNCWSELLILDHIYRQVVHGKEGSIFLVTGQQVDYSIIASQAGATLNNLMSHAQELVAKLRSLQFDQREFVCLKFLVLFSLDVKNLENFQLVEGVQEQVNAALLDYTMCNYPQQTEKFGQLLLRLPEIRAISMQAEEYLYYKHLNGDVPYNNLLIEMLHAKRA
Nuclear receptor coactivator 3 (Homo sapiens), sequence (Q9Y6Q9 whole entry, looked up, the tested form may be a part): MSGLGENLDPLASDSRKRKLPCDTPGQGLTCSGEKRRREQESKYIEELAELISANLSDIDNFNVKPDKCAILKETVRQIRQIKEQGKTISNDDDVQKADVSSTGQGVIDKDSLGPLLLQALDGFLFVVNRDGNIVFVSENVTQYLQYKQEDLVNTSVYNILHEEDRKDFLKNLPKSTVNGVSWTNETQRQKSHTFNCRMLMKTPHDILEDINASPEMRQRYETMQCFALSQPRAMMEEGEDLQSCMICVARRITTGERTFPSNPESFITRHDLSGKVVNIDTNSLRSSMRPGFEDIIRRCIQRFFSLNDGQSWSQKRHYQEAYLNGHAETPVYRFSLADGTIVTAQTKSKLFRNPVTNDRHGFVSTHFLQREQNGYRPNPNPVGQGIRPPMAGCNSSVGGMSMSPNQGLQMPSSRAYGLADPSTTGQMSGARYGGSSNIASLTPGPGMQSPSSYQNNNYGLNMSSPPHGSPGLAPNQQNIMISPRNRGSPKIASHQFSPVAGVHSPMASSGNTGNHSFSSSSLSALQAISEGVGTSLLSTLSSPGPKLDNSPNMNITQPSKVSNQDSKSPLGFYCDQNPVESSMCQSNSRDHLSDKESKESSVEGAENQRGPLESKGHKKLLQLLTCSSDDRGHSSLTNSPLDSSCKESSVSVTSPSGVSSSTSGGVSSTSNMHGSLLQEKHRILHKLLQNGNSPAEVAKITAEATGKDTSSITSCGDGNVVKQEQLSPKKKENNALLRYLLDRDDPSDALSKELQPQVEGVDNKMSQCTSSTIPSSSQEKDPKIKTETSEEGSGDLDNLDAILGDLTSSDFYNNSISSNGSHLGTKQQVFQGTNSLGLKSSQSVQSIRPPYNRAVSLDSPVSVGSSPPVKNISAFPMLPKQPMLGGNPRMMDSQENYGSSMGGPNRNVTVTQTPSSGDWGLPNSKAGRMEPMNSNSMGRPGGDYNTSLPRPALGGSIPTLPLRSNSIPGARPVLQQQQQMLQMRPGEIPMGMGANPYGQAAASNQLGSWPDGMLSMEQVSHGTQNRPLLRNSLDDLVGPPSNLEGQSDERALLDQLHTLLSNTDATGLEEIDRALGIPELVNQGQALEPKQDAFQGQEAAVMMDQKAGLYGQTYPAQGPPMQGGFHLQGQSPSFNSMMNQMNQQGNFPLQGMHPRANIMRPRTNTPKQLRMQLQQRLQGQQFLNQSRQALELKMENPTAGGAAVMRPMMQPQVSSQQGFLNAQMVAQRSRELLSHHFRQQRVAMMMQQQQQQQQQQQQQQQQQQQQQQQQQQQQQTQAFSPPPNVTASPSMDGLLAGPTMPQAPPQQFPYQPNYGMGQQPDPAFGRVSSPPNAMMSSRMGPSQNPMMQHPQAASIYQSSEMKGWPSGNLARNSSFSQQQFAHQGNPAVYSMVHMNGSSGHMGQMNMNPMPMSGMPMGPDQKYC
Steroidogenic factor 1 (Homo sapiens), sequence (Q13285 whole entry, looked up, the tested form may be a part): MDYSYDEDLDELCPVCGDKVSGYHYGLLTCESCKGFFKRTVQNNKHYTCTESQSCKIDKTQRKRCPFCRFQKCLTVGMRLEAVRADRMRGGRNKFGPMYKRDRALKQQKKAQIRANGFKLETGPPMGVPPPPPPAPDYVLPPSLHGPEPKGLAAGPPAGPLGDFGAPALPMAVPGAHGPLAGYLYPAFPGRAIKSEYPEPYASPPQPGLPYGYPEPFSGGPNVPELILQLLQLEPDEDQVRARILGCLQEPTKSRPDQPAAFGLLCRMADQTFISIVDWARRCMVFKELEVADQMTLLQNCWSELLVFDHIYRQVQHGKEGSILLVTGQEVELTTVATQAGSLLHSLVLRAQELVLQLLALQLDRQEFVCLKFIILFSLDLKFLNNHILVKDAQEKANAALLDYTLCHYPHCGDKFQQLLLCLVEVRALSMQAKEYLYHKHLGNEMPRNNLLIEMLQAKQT

For `O=C(N/N=C/c1ccc[nH]1)c1ccc(COc2cccc3cccnc23)cc1`, the inhibition in assay [1] was 83% (active); in assay [2], 71.8% (active); in assay [3], 0.58%; in assay [4], 66.5% (active); in assay [5], 86% (active); in assay [6], 109% (active). Also, the results for the inhibition in assay [7] and in assay [8] were 96.3% (active) and 88.4% (active), respectively.
As to `CC1CN(S(=O)(=O)c2ccc(C(=O)NCCCn3ccnc3)cc2)CC(C)O1` (stereo not drawn), the inhibition was 87.8% (active) in assay [1]; 47.5% (active) in assay [2]; 67.9% (active) in assay [3]; 30.4% (active) in assay [4]; 87.1% (active) in assay [5]; 99.2% (active) in assay [6]. Besides, the figures for the inhibition in assay [7] and in assay [8] were 95.5% (active) and 81.1% (active), respectively.
Regarding `COc1ccc2[nH]c3c(C)c4ccncc4c(C)c3c2c1`, the inhibition in assay [1] is -29%; in assay [2], 53.7% (active); in assay [3], 24.4%; in assay [4] it was 52.5% (active); in assay [5], 60.9% (active); in assay [6] it was 67.1% (active). The inhibition is 68.7% (active) in assay [7] and 72.1% (active) in assay [8].
As to `CC(=NNC(=S)N1CC2CCC(CC2)C1)c1ccccn1`, the inhibition in assay [1] is 35.5%; in assay [2], 54.8% (active); in assay [3], 1.55%; in assay [4], 49.8% (active); in assay [5], 59.4% (active); in assay [6] it was 98.3% (active). Further, the inhibition in assay [7] was 77.3% (active); in assay [8], 64.6% (active).
With `CC[n+]1ccc(/C=C/c2c[nH]c3ccccc23)cc1`, the inhibition was 8.39% in assay [1]; 22.7% in assay [2]; -16.8% in assay [3]; 25.5% (active) in assay [4]; 18% in assay [5]; 65% (active) in assay [6]. Also, the inhibition is 55.9% (active) in assay [7] and 60.8% (active) in assay [8].
With `Cc1ccc(N(CCC#N)C(=O)CCl)cc1C`, the inhibition in assay [1] is 54.3% (active); in assay [2] it was 14.7%; in assay [3] it was 7.31%; in assay [4], 28.4% (active); in assay [5] it was 14.8%; in assay [6], 58.5% (active). Besides, the figures for the inhibition in assay [7] and in assay [8] were 49.2% (active) and 15.7%, respectively.
In the case of `Cc1ccc2ccc3ccc(C)nc3c2n1`, the inhibition in assay [1] was 42.1%; in assay [2], 70.6% (active); in assay [3], 44.8%; in assay [4], 68.2% (active); in assay [5], 77.2% (active); in assay [6] it was 85.8% (active). Besides, the inhibition in assay [7] was 87.4% (active); in assay [8], 68.9% (active).
As for `CC[n+]1c(/C=C/N(C)c2ccccc2)oc2ccccc21`, the inhibition in assay [1] was 34.7%; in assay [2], 55.8% (active); in assay [3] it was 16.9%; in assay [4] it was 55.2% (active); in assay [5], 31.9% (active); in assay [6] it was 82% (active). Also, the results for the inhibition in assay [7] and in assay [8] were 69% (active) and 73.2% (active), respectively.
For the molecule `Cc1cc(C)nc(NC(N)=NCCc2ccccc2)n1`, the inhibition was 75.9% (active) in assay [1]; 46.3% (active) in assay [2]; 51.5% (active) in assay [3]; 49.1% (active) in assay [4]; 58.4% (active) in assay [5]; 109% (active) in assay [6]. Further, the inhibition in assay [7] is 88.2% (active); in assay [8] it was 93.5% (active).
Take `O=C(/C=C/c1ccc(O)cc1)c1ccc(NC2=C(N3CCCCC3)C(=O)c3ccccc3C2=O)cc1`: the inhibition in assay [1] was 33.2%; in assay [2], 26.1%; in assay [3], 22.5%; in assay [4], 36.1% (active); in assay [5], -1.86%; in assay [6] it was 76.3% (active). The results for the inhibition in assay [7] and in assay [8] were 17.3% and 67.4% (active), respectively.
Consider `C=C1C(=O)c2sccc2C(c2ccc(OC)c(OC)c2)C1COC(C)=O` (stereo not drawn), for which the inhibition is 67.7% (active) in assay [1]; 59% (active) in assay [2]; 6.09% in assay [3]; 58.4% (active) in assay [4]; 69.8% (active) in assay [5]; 95.4% (active) in assay [6]. For the same molecule, the inhibition was 92.8% (active) in assay [7] and 82.4% (active) in assay [8].
Regarding `COc1ccccc1N1CCN(Cc2cc(Br)c(O)c3ncccc23)CC1`, the inhibition in assay [1] is 21.4%; in assay [2] it was 3.52%; in assay [3] it was -1.06%; in assay [4] it was -1.42%; in assay [5], 23.9%; in assay [6], 23.9%. Besides, the inhibition was 42.8% (active) in assay [7] and 21.7% in assay [8].
As for `CCN1/C(=C/C(C)=C/c2sc3ccccc3[n+]2CC)Sc2ccccc21`, the inhibition in assay [1] is 80.9% (active); in assay [2], 84.2% (active); in assay [3] it was 58.4% (active); in assay [4], 81.6% (active); in assay [5], 77% (active) and 81.8% (active); in assay [6], 107% (active) and 106% (active). In addition, the inhibition in assay [7] was 89.7% (active) and 93.3% (active); in assay [8] it was 88.1% (active) and 89.4% (active).
For `O=C(Nc1ccc([N+](=O)[O-])cc1)c1ccc(Cn2cc([N+](=O)[O-])cn2)cc1`, the inhibition is 43.1% (active) in assay [1]; 58.7% (active) in assay [2]; 29.1% in assay [3]; 56.1% (active) in assay [4]; 52.3% (active) in assay [5]; 77.3% (active) in assay [6]. For the same molecule, the inhibition in assay [7] was 72.8% (active); in assay [8], 74.4% (active).
Turning to `CCCCCCCn1c2c(c(=N)c3c1CCC3)CCCC2`, the inhibition in assay [1] is 70.2% (active); in assay [2] it was 81.8% (active); in assay [3], 56.2% (active); in assay [4], 83.4% (active); in assay [5] it was 79.3% (active); in assay [6], 110% (active). The inhibition in assay [7] is 95.8% (active); in assay [8], 98.2% (active).
With `COCCn1c(C)cc(C2=NNC(=Nc3ccccc3)SC2)c1C`, the inhibition was -62.4% in assay [1]; -40.8% in assay [2]; -119% in assay [3]; -64% in assay [4]; -73.4% in assay [5]; -77.6% in assay [6]. Further, the inhibition in assay [7] was -67.8%; in assay [8] it was -136%.
